# High-throughput results (PubChem BioAssay)
# KDM5B inhibitor: blocks human KDM5B histone demethylase activity; Q9UGL1; KDM5B demethylase, FDH-coupled NADH fluorescence (FDH is formaldehyde dehydrogenase); hit rate 2.6% among 220,000; Potency, µM (titrated, usually from 57.7 µM), most hits filed as inhibitors; AID 1347165; also: potency is read from the fitted curve at half-maximal effect; 0% is about no effect; nearly all actives have a fitted effect of over 70% in size
#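 Measured: NADH fluorescence change, 30 min, RT. System: KDM5BΔAP 200 nM final, H3K4me3 peptide, α-KG, Fe(II), ascorbate, NAD⁺ plus FDH, pH 7.5 HEPES. Compounds: titrated, 10 min pre-incubation with enzyme.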
# SNCA expr inh: inhibitors of alpha-synuclein (SNCA) gene expression; Potency, µM (series often up to 57.2 µM), without a hit: at the top dose activity change, negative = inhibition, usual class: inhibitors; hit rate 0.17% among 140,000; HEK-293 SNCA-luciferase knock-in, luminescence, 24 h;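 also: potency is read from the fitted curve at half-maximal effect; plate controls were DMSO cells for no effect and cell-free wells for full effect; nearly all actives have a fitted effect of over 45% in size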
# IP6K1 inh: IP6K1 kinase inhibition | Q92551 | IP6K1 kinase, ADP-Glo luminescence, 2 h; active compounds read low | activity change, % (series mostly up to about 58 µM) | hit rate 0.81% among 140,000; in the data active = activity change below about -25%; also: % is scaled to controls: 0 for no effect and ±100 for the full control effect
#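 ADP-Glo luminescence measures ADP made by human IP6K1 during a 2 h RT reaction with ATP/IP6 (mix at 1.3 mM/130 uM); top library doses 57.5 and 19.1 uM final.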
# HEK293 viab: reduces viability of HEK-293 SNCA reporter cells; HEK-293-SNCA-luc viability, GF-AFC fluorescence, 24 h; Potency, µM (series often up to 57.1 µM), for inactives: at the top dose activity change, negative = cytotoxicity, hits mostly cytotoxic; hit rate 0.12% among 150,000; AID 1671193;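 also: potency is read from the fitted curve at half-maximal effect; 0% = DMSO-treated cells and -100% = medium-only wells without cells; nearly all actives have a fitted effect of over 30% in size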
#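 Cytotoxicity counterscreen: after 24 h compound treatment of genome-edited SNCA-luciferase HEK-293 cells, live-cell protease substrate GF-AFC read by fluorescence after 30 min; activity scaled between DMSO (0%) and medium-only (-100%), curves Hill-fitted.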
# * hit, by the source's call; i = inactive; ? = inconclusive; . = no result given; [ ] = remark or other dose. Only some compounds are listed: those with a hit (about 2.9% of all), similar ones and a draw of the others. Unless noted, calls follow the shape of the dose curve; as a rule, active = well fitted curve in the direction sought with a large enough effect; inconclusive = small, poorly fitted or top-dose-only effect, or another doubt; inactive = no such curve, though single readings can be large; an effect the other way counts as inactive or inconclusive.
SMILES,KDM5B inhibitor,SNCA expr inh,IP6K1 inh,HEK293 viab
COc1ccc(Nc2ccnc(N3CCC(NC(=O)N(C)C)CC3)n2)cc1,.,-15.9%,-1.3,-4.8%[12.5 µM]
COc1ccccc1C(=O)N1CCC(N2C(=O)c3c(c(C)nn3-c3ccccc3)C2C)CC1 (centres undefined),.,.,7.8,.
CN(C)C[C@@H]1CN(c2ccccn2)C[C@H]1NC(=O)c1cnco1,31.6µM*,-3.5%,7.6,-1.2%
Cc1cc2cc(-c3c(C)noc3C)nc(NC3CC3)c2o1,i,5.1%[87.6 µM],17.0,3.3%[87.6 µM]
Cc1c(CNC(=O)c2ccc3nc(-c4ccc(F)cc4)cn3c2)cnn1C,28.2µM*,50.4%,20.6,-1.1%
O=C(NCCCc1ccccn1)c1ccc2nc(-c3ccc(F)cc3)cn2c1,28.2µM*,102.6%,2.1,-9.1%
CC(C)CN1CCC[C@H]1c1nc(-c2ccnc(NS(C)(=O)=O)c2)no1,35.5µM*,?,3.3,-7.7%[87.6 µM]
Cc1nn(-c2ccccc2)c(C)c1[C@@H]1C=C[C@@H](NC(=O)c2ccco2)C1,?,6.6%[87.6 µM],3.3,?
O=C(c1ccc(N2CCCC2)nc1)N1CCC(N2CCOCC2)CC1,?,-17.9%,1.2,-13.5%
COc1ccc(OC2CCN(C(C)=O)CC2)c(C(=O)NC(C)Cc2cccnc2)c1 (centres undefined),?,3.5%,9.6,3.3%
Cc1nc(C2CC(NC(=O)c3cnc(N)nc3C(F)(F)F)C2)cc(=O)[nH]1 (centres undefined),28.2µM*,-2.6%,9.5,0.0%
O=C(CCS(=O)(=O)c1nc(-c2cccs2)cc(C(F)(F)F)n1)Nc1ccc(F)c(Cl)c1,?,?,-11.3,?
Cc1noc(-c2ccc3c(c2)OCO3)c1C(=O)NCCCCc1ccccc1,28.2µM*,-4.0%,-4.0,14.8%
Cc1noc(C)c1CC(=O)N1CCCC2(C1)Nc1cccnc1NC2=NC1CCCC1 (centres undefined),25.1µM*,24.1%,0.0,0.7%
O=C(NCCCN1CCCCC1)c1cccnc1N1CC2CC(C1)[C@H]1CCCC(=O)N1C2 (some centres undefined),28.2µM*,-26.1%,5.8,-0.7%
COc1ccc(CCNC(=O)c2cccnc2N2CC3CC(C2)[C@H]2CCCC(=O)N2C3)cc1OC (some centres undefined),?,6.4%,18.8,4.6%
N#Cc1ccc2nc([C@H]3CCN(Cc4ccccn4)C3)[nH]c2c1,35.5µM*,-12.1%[87.6 µM],6.9,-6.7%[87.6 µM]
CCCNc1cc(N2CCC(CCC(=O)NCC3CC3)CC2)ncn1,i,?,13.3,6.4%
COC(CNc1nc(-c2ccccn2)nc2c1c(C)nn2C)c1cccs1 (centres undefined),28.2µM*,-0.9%,0.8,-7.5%
COc1cccc(-c2nc(N3CCOCC3)cc3c2CN(Cc2ccccc2)C3=O)c1OC,31.6µM*,-1.8%,7.7,-2.4%
O=C1NCCCc2[nH]c(-c3cnn(-c4cccc(F)c4)c3)nc21,28.2µM*,76.0%,-3.4,-16.6%
Cn1nnnc1C1CCCN(C(=O)c2cccc3[nH]ccc23)C1 (centres undefined),31.6µM*,87.1%,-15.7,3.8%
COC(=O)[C@@H]1Cc2c([nH]c3ccccc23)[C@H]2C[C@@H](NCc3ccccc3)C[C@@H](c3ccccc3F)N21,4.47µM*,?,-12.1,-26.5%
COc1ccc(OC2CCN(C(C)=O)CC2)c(C(=O)NC(C)c2cn(C)nc2C)c1 (centres undefined),31.6µM*,-0.7%,24.3,-20.4%
C[C@@H]1CN(c2nc(-c3ccccc3)no2)CC[C@@]1(O)C1CCC1,i,14.1µM*,-10.7,-10.8%
SMILES,KDM5B inhibitor,SNCA expr inh,IP6K1 inh,HEK293 viab
COC(=O)[C@@H]1Cc2c([nH]c3ccccc23)[C@H]2C[C@@H](NCCCn3ccnc3)C[C@@H](c3ccccc3F)N21,25.1µM*,-13.3%,10.0,-21.4%
O=C1CC2(CCN(C(=O)c3ccccc3F)CC2)Oc2ccccc21,25.1µM*,13.5%,8.8,-2.7%
N#Cc1cccc(-c2cn3c(n2)N(C(=O)CC2CCCC2)CCC3)c1,20µM*,58.6%,14.6,6.2%
COc1cc2c(cc1OC)C(C[C@H]1CN(S(=O)(=O)c3ccc(C#N)cc3)CC[C@H]1CC(=O)O)=NCC2,28.2µM*,14.8%,-8.3,15.5%
Cc1ccc(-c2ccccc2)nc1C,i,.,.,.
COc1cc(F)ccc1-c1nccc2c(=O)cc(N3CCN(C)CC3)oc12,?,13.7%[87.6 µM],-7.6,-3.2%[87.6 µM]
CN(C)c1nccnc1OC1CCN(S(=O)(=O)Cc2ccccc2)C1 (centres undefined),?,10.9%,-1.1,-3.8%
COc1ccc(NC(=O)c2cc3c(N4CCSCC4)nc(C)cn3n2)cc1,14.1µM*,8.8%,-7.2,-6.9%
O=C(NCc1nnc2ccc(-c3ccccc3)nn12)c1cccc(Cl)c1,?,?,5.7,-1.5%
NNc1cc(N2CCN(c3ccccc3)CC2)ncn1,i,.,.,.
Cc1c(C(=O)N(CC#N)C2CC2)sc2ccccc12,i,.,.,.
COc1cc2c(=O)c(S(=O)(=O)c3ccc(F)cc3)cn(Cc3ccc(Cl)cc3)c2cc1OC,i,25.4%,-14.4,-8.9%
O=C1CC2CCCC(C1)N2C(=O)c1cccc2[nH]ccc12,35.5µM*,38.4%[87.6 µM],15.3,9.9%[87.6 µM]
O=C(Cc1ccc(F)cc1)N1CCN(c2ccc3nnc(-c4ccccc4)n3n2)CC1,.,.,13.8,.
O=C(CCc1nc2ccccc2[nH]c1=O)N1CCN(CCn2cncn2)CC1,17.8µM*,-4.3%,31.9,-7.6%
Cc1nn(-c2ccc(C(F)(F)F)cc2)c(C)c1[C@@H]1C=C[C@@H](NC(=O)Nc2cccc(C#N)c2)C1,?,0.1%,-10.0,?
O=C(NNC(=S)NCc1ccccc1)c1ccc2ccccc2c1,i,.,.,.
CC(C)n1c(C2CCCN(C(=O)Cc3ccccc3)C2)nn(C)c1=O (centres undefined),.,23.3%,11.3,-18.4%
O=C(CCCc1ccccc1)N1CCC(Cc2noc(-c3ccccc3)n2)C1 (centres undefined),.,3.6%,14.8,-3.9%
CCOc1ccccc1C(=O)NC1CCCN(c2cc(-c3ccc(Cl)cc3)[nH]n2)C1 (centres undefined),?,-24.2%,0.0,?
COc1cccc([S+](=O)([O-])N2CCCC3(COc4ccccc4C(=O)N3)C2)c1 (centres undefined),25.1µM*,-13.8%,27.3,4.7%
Cc1ccccc1Cc1c(C)nc2c(C(=O)NCCc3noc(-c4cccnc4)n3)cnn2c1C,.,-11.1%,2.3,-13.3%
Cc1cccc(C(=O)NC2CCCN(Cc3ccc(-c4cc(C)cc(C)c4)cc3)C2)c1 (centres undefined),.,-24.5%,3.7,3.1%[12.5 µM]
CC(C)CNC(=O)c1ccc(N2CC3CC(C2)[C@H]2CCCC(=O)N2C3)nc1 (some centres undefined),?,-1.6%,32.2,-3.1%
CC(C)CNc1ccc2c(n1)C(C)(C(=O)NC1CC1)CN(Cc1ccccc1)C2 (centres undefined),i,?,10.8,?
